PostGolgi ctrl – growth inhibition of yeast control strain, primary screen, counter-screen for post-Golgi transport modulator project. hit rate 5% among 98,000. AID 738, 2007. efflux-deficient yeast background strain, growth absorbance A615, 16 h. inhibition, % at 10 µM
PostGolgi yeast – phenotypic screen on post-Golgi transport, primary screen; post-Golgi transport phenotypic cell assay; inhibition, % at 10 µM; hit rate 0.9% among 98,000;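 further: yeast cells grown in 1536-well plates; yeast grown about 18 h at 30C before absorbance read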
CYP2C9 act – human CYP2C9 activators, primary screen, biochemical, luminescence; Cytochrome P450 2C9 (Homo sapiens), P11712; recombinant CYP2C9, luciferin-H conversion; stronger effect = higher value; factor 1 = untreated enzyme, 0 = blocked; activation factor at 5 µM; hit rate 1.4% among 96,000; AID 1024, 2008;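 active means activation factor of 2 or more for CYP2C9 at a 5 µM dose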;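 further: 0 = sulfaphenazole-blocked wells and 1 = vehicle-only wells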
Target sequence (P11712 whole entry, looked up): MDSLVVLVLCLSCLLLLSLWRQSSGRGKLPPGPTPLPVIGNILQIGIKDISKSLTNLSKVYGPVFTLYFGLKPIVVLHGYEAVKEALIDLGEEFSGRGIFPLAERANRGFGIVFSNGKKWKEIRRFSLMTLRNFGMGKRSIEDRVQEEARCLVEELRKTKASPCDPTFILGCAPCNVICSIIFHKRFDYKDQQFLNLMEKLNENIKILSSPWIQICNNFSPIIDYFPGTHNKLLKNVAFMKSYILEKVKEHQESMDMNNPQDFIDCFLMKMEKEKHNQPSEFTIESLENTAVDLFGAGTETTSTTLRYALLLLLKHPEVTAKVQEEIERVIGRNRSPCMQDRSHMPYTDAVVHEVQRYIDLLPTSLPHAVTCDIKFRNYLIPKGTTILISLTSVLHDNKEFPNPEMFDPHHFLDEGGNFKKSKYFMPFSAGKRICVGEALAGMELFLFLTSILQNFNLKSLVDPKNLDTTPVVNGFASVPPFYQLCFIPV
CYP2C9 inh – blockers of cytochrome P450 2C9 activity – biochemical, luminescence, ADME assay, primary screen; P11712; CYP2C9 Supersomes, luciferin-H conversion; inhibition, % at 5 µM; hit rate 20% among 96,000;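 active means blocking of liver enzyme CYP2C9 beyond about 50% at 5 µM, limit read from the data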
CYP2C19 inhib – blockers of cytochrome P450 2C19 activity – biochemical, luminescence, ADME assay, primary screen; P33261; CYP2C19 Supersomes, luciferin-H EGE luminescence, 30 min; inhibition, % at 5 µM; hit rate 21% among 96,000; AID 778, 2007;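 active means CYP2C19 inhibition above a set limit at 5 µM in the primary screen, cut at about 50% in these data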;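 further: plate controls were negative control wells for no effect and 2.5 mM tranylcypromine positive control for full effect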
CYP2C19 activ – human CYP2C19 activators, primary screen, biochemical, luminescence | Cytochrome P450 2C19 (Homo sapiens), P33261 | recombinant CYP2C19, luciferin-H EGE luminescence; stronger effect = higher value; 0 = fully inhibited enzyme, 1 = untreated enzyme | activation factor at 5 µM | 96,000 tested, under 10 active;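 active means activation factor of at least 2 at 5 µM in the primary screen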;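 further: 0 = wells with 2.5 mM tranylcypromine and 1 = vehicle-only wells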
Numbers without * were called inactive. The list is a sample of the results. Unless noted, no stated cut-off is given here; in the data, active means inhibition above about 30%; inactive means the rest.

For CC1CCCCN1CC(=O)Nc1sccc1C#N (stereo not given) the results were PostGolgi ctrl 6.3, PostGolgi yeast 4.6, CYP2C9 act 0.7, CYP2C9 inh 31.0, CYP2C19 inhib 41.0 and CYP2C19 activ 0.6.
COc1ccc(NC(=O)c2cc(CC(C)C)on2)cc1OC was read as PostGolgi ctrl 10.3, PostGolgi yeast 0.4, CYP2C9 act 1.3, CYP2C9 inh -31.4, CYP2C19 inhib 24.0 and CYP2C19 activ 0.8.
Screening Cc1cc(NC(=O)CN2C(=O)CC(c3ccco3)Sc3ccccc32)no1 (stereo not given) returned PostGolgi ctrl -9.8 and PostGolgi yeast -12.4.
COc1ccc(-c2noc(-c3ccccc3C(=O)NCc3ccco3)n2)cc1 was read as PostGolgi ctrl 18.7, PostGolgi yeast -8.2, CYP2C9 act 0.8, CYP2C9 inh 23.4, CYP2C19 inhib 11.8 and CYP2C19 activ 0.9.
`CC(C)(C)c1ccc(C(=O)Nn2c(CCC(=O)O)ccc2-c2cccs2)cc1` gave PostGolgi ctrl 13.7, PostGolgi yeast 16.8, CYP2C9 act 0.9, CYP2C9 inh 5.1, CYP2C19 inhib -13.9 and CYP2C19 activ 1.1.
Screening CCCCC(=O)Nc1ccc(NC(=O)C2CC2)nc1 returned PostGolgi ctrl 5.2 and PostGolgi yeast -7.9.
Screening Cc1ccc(C)c2[nH]c(=O)c(CN(CCN3CCCC3)C(=O)Nc3cccc(Cl)c3)cc12 returned PostGolgi ctrl 5.6, PostGolgi yeast -0.6, CYP2C9 act 0.9, CYP2C9 inh 12.2, CYP2C19 inhib 19.5 and CYP2C19 activ 0.8.
`CCCCn1c(SCC2CCCCO2)nc2cc(S(N)(=O)=O)ccc21` (stereo not given) gave PostGolgi ctrl 0.6, PostGolgi yeast 4.0, CYP2C9 act 0.5, CYP2C9 inh 45.6, CYP2C19 inhib 6.6 and CYP2C19 activ 0.9.
c1ccc(CSc2nnc(-c3cccs3)o2)cc1 was read as PostGolgi ctrl 10.3, PostGolgi yeast -4.0, CYP2C9 act 0.7, CYP2C9 inh 28.4, CYP2C19 inhib 39.3 and CYP2C19 activ 0.6.
`COCCOC(=O)C1=C(C)N=C2SCCC(=O)N2C1c1ccc(OC(=O)c2ccco2)cc1` (stereo not given) gave PostGolgi ctrl 2.2, PostGolgi yeast 6.2, CYP2C9 act 0.3, CYP2C9 inh 73.2*, CYP2C19 inhib 72.7* and CYP2C19 activ 0.3.
Screening CCc1ccccc1N(CC(=O)N1CCN(c2ccccc2)CC1)S(C)(=O)=O returned PostGolgi ctrl 13.8, PostGolgi yeast -1.7, CYP2C9 act 1, CYP2C9 inh 0.1, CYP2C19 inhib 14.0 and CYP2C19 activ 0.9.
For CCCCc1nnc(SCCSc2nnc(CCCC)n2N)n1N the results were PostGolgi ctrl 7.5, PostGolgi yeast -0.2, CYP2C9 act 0.9, CYP2C9 inh 11.7, CYP2C19 inhib -3.7 and CYP2C19 activ 1.
For COCCSc1nc2c(c(=O)[nH]c(=O)n2C)n1Cc1cccc(C)c1 the results were PostGolgi ctrl -7.4 and PostGolgi yeast 1.4.
Cc1cccc(-c2c3c(=O)n(C)c(=O)n(C)c3cn2-c2ccccc2O)c1 was read as PostGolgi ctrl 9.5, PostGolgi yeast -3.2, CYP2C9 act 0.3, CYP2C9 inh 71.3*, CYP2C19 inhib 8.5 and CYP2C19 activ 0.9.
CCCCNC(=O)CCC(=O)Nc1ncc(-c2ccc(C)cc2)n1C was read as PostGolgi ctrl 9.0, PostGolgi yeast -4.9, CYP2C9 act 0.6, CYP2C9 inh 35.2, CYP2C19 inhib 31.4 and CYP2C19 activ 0.7.
`Cc1cc(C(=O)CSc2nnc(-c3ccc(F)cc3)o2)c(C)n1CC1CCCO1` (stereo not given) gave PostGolgi ctrl 20.1, PostGolgi yeast -0.5, CYP2C9 act 0.7, CYP2C9 inh 26.9, CYP2C19 inhib 35.5 and CYP2C19 activ 0.6.
Screening Cc1ccc(-c2csc(=S)n2CC(=O)OCC(=O)NC(C)C(C)C)cc1 (stereo not given) returned PostGolgi ctrl 22.4, PostGolgi yeast 6.1, CYP2C9 act 0.3, CYP2C9 inh 68.6*, CYP2C19 inhib 41.9 and CYP2C19 activ 0.6.
Cc1cc(C)c(S(=O)(=O)N2CCC(C(N)=O)CC2)cc1C was read as PostGolgi ctrl 13.8, PostGolgi yeast 1.1, CYP2C9 act 2.3*, CYP2C9 inh -133.0, CYP2C19 inhib 38.1 and CYP2C19 activ 0.6.
Screening COCCOC(=O)c1c(C)nc(SCC(=O)Nc2ccc(C)cc2)c(C#N)c1-c1ccco1 returned PostGolgi ctrl 3.4, PostGolgi yeast -0.6, CYP2C9 act 0.1, CYP2C9 inh 92.1*, CYP2C19 inhib 64.2* and CYP2C19 activ 0.4.
COc1ccc(OCCCC(=O)Nc2cc([N+](=O)[O-])ccc2C)cc1 was read as PostGolgi ctrl 10.8, PostGolgi yeast -0.5, CYP2C9 act 2.6*, CYP2C9 inh -155.2, CYP2C19 inhib 18.8 and CYP2C19 activ 0.8.
`Cn1cccc1C(=O)C(=O)Nc1ccccc1` gave PostGolgi ctrl 4.4, PostGolgi yeast -0.2, CYP2C9 act 1.3, CYP2C9 inh -25.8, CYP2C19 inhib 49.4 and CYP2C19 activ 0.5.
`O=C(Nc1cccc(Cl)c1N1CCCCC1)c1ccc2c(c1)OCCO2` gave PostGolgi ctrl 8.9, PostGolgi yeast 5.2, CYP2C9 act 0.3, CYP2C9 inh 65.4*, CYP2C19 inhib 19.1 and CYP2C19 activ 0.8.
Screening Cc1cc(C(=O)CSc2nncs2)c(C)n1-c1c(C)n(C)n(-c2ccccc2)c1=O returned PostGolgi ctrl 35.8*, PostGolgi yeast -6.4, CYP2C9 act 0.6, CYP2C9 inh 41.4, CYP2C19 inhib 22.4 and CYP2C19 activ 0.8.
CC1Cc2cc(C3(O)C(=O)c4ccccc4C3=O)ccc2N1 (stereo not given) was read as PostGolgi ctrl 1.4, PostGolgi yeast 4.3, CYP2C9 act 2.4*, CYP2C9 inh -142.1, CYP2C19 inhib 60.2* and CYP2C19 activ 0.4.
CC(C)C1C(c2ccccc2)N(C)C(c2ccccc2)CC1(O)c1ccccc1 (stereo not given) was read as PostGolgi ctrl 33.2*, PostGolgi yeast -11.0, CYP2C9 act 1.1, CYP2C9 inh -5.3, CYP2C19 inhib -2.4 and CYP2C19 activ 1.
For CC/C(=N\NC(=O)CSCc1ccc(Cl)cc1)c1ccc2c(c1)OCCO2 the results were PostGolgi ctrl -4.6, PostGolgi yeast 4.9, CYP2C9 act 0.4, CYP2C9 inh 58.7*, CYP2C19 inhib 77.5* and CYP2C19 activ 0.2.
`O=C(CSc1ncnc2c1oc1ccccc12)Nc1ccccc1F` gave PostGolgi ctrl -4.2, PostGolgi yeast 7.3, CYP2C9 act 0.8, CYP2C9 inh 20.5, CYP2C19 inhib -12.9 and CYP2C19 activ 1.1.
